Growth data for 13 molecules are collected here from PubChem BioAssay (NCI).

This is part of a sample that, as a whole, favours compounds with a hit. Of some 83,000 tested, about 20% had one in any assay.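 Cell lines were cultured in 96-well plates, exposed to a single compound concentration, and assessed for percent growth 48 hours later.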 A number with no mark means an inactive call. Activity calls are given as the source filed them. The calls were made as follows: active = growth percent below 10; inactive = the rest.

Some test systems named below: SR leukemia; RPMI-8226 leukemia; OVCAR-8 ovarian; OVCAR-5 ovarian; OVCAR-4 ovarian; SK-OV-3 ovarian; IGROV1 ovarian; OVCAR-3 ovarian; HS 578T breast; NCI/ADR-RES ovarian.
Assay in all cases: NCI-60 one-dose screen, 48 h (100 = growth as untreated, 0 = no growth, -100 = all killed)
Settings in all cases: 10 µM

As for `CN1C/C(=C\c2ccc(O)cc2O)c2[o+]c3cc(O)ccc3cc2C1`, the growth was 2.85% (active) in the test with SR leukemia; 33% in the test on RPMI-8226 leukemia; 62.7% in the test on OVCAR-8 ovarian; 72.1% with OVCAR-5 ovarian; 68.2% with OVCAR-4 ovarian; 105% in the test on SK-OV-3 ovarian. Further, the growth in the test with IGROV1 ovarian is 34.8%; in the test with OVCAR-3 ovarian, -8.86% (active); in the test on HS 578T breast, 50.1%; in the test on NCI/ADR-RES ovarian, 107%.
Turning to `CCCCSc1nc(Nc2ccc(/C(C)=N/NC(N)=S)cc2)c(C#N)c(-c2ccccc2)n1`, the growth was 61.6% with SR leukemia; 47.3% in the test with RPMI-8226 leukemia; 15.1% in the test with OVCAR-8 ovarian; 60.4% in the test with OVCAR-5 ovarian; 5.32% (active) in the test on OVCAR-4 ovarian; 108% in the test with SK-OV-3 ovarian. The growth was 57.6% with IGROV1 ovarian, 13.4% with OVCAR-3 ovarian, 43.6% in the test on HS 578T breast and 25.3% in the test with NCI/ADR-RES ovarian.
As to `O=C(CNc1nc(-c2ccccc2)cs1)Nc1ccc([N+](=O)[O-])cc1Cl`, the growth is 16.7% in the test on SR leukemia; 15.5% with RPMI-8226 leukemia; 30.4% with OVCAR-8 ovarian; 36.4% in the test on OVCAR-5 ovarian; 45.4% with OVCAR-4 ovarian; 35.8% with SK-OV-3 ovarian. Further, the values for the growth in the test on IGROV1 ovarian, in the test with OVCAR-3 ovarian and in the test with HS 578T breast were 33.9%, 23.4% and 17.6%, respectively.
Consider `CN1CCN(Cc2ccc(C(=O)Nc3cccc(Nc4ccc5c(O)cccc5n4)c3)cc2C(F)(F)F)CC1`, for which the growth in the test on SR leukemia is 4.88% (active); in the test with RPMI-8226 leukemia it was -10.6% (active); with OVCAR-8 ovarian, -19.5% (active); in the test with OVCAR-5 ovarian it was -48.7% (active); in the test with OVCAR-4 ovarian, -13.1% (active); in the test on SK-OV-3 ovarian, -46.6% (active). In addition, the growth in the test on IGROV1 ovarian was -54.6% (active); with OVCAR-3 ovarian, -23% (active); in the test with HS 578T breast it was -37.5% (active); with NCI/ADR-RES ovarian, -0.427% (active).
As for `O=C(CSc1nnc(-c2ccc3nc(-c4ccccc4)[nH]c3c2)o1)Nc1ccc(Br)cc1`, the growth in the test with SR leukemia is 32.1%; with RPMI-8226 leukemia, 41%; with OVCAR-8 ovarian, 24.8%; in the test with OVCAR-5 ovarian it was 86.1%; in the test with OVCAR-4 ovarian, 81.3%; in the test on SK-OV-3 ovarian it was 80%. Also, the growth in the test with IGROV1 ovarian is 80.4%; in the test with OVCAR-3 ovarian it was 73.9%; in the test on HS 578T breast, 79.6%; with NCI/ADR-RES ovarian it was 78.1%.
Consider `COc1cc2c(c(OC)c1OC)C(=O)CC(c1cccc(NC(=O)c3cccc(N)c3)c1)O2` (stereo not drawn), for which the growth was 47.7% with SR leukemia; 57.4% in the test with RPMI-8226 leukemia; 55% with OVCAR-8 ovarian; 123% in the test with OVCAR-5 ovarian; 64.1% in the test with OVCAR-4 ovarian; 107% in the test on SK-OV-3 ovarian. Further, the growth was 86.7% in the test with IGROV1 ovarian, 80.9% in the test with OVCAR-3 ovarian, 90.3% in the test on HS 578T breast and 68.2% in the test on NCI/ADR-RES ovarian.
Take `Clc1ccc2c(N/N=C/c3c[nH]c4ccc(Br)cc34)ccnc2c1`: the growth is -45.6% (active) in the test with SR leukemia; -42.1% (active) with RPMI-8226 leukemia; -64.6% (active) in the test on OVCAR-8 ovarian; -66.5% (active) with OVCAR-5 ovarian; -78.6% (active) in the test on OVCAR-4 ovarian; -84.7% (active) in the test with SK-OV-3 ovarian. The growth in the test with IGROV1 ovarian was -41.2% (active); in the test with OVCAR-3 ovarian, -82.8% (active); in the test on HS 578T breast it was -58.5% (active); with NCI/ADR-RES ovarian, -77.5% (active).
Consider `O=C(CSc1nnc(-c2c[nH]c3ccccc23)n1-c1ccccc1)c1ccccc1`, for which the growth with SR leukemia was 81.6%; in the test with RPMI-8226 leukemia, 81.3%; in the test on OVCAR-8 ovarian, 14.7%; with OVCAR-5 ovarian it was 88.6%; in the test with OVCAR-4 ovarian, -2.47% (active); in the test on SK-OV-3 ovarian it was 85.6%. Also, the growth with IGROV1 ovarian was 55.1%; in the test with OVCAR-3 ovarian it was 60.8%; in the test with HS 578T breast, 24.1%; in the test with NCI/ADR-RES ovarian, 14.8%.
For `CCCCOc1ccc(Nc2nc3ccccc3nc2Nc2ccc(OCCCC)cc2)cc1`, the growth with SR leukemia is 80.1%; with RPMI-8226 leukemia, 57.8%; in the test on OVCAR-8 ovarian, 92.3%; in the test with OVCAR-5 ovarian, 128%; with OVCAR-4 ovarian, 93.6%; with SK-OV-3 ovarian it was 106%. In addition, the growth was 108% in the test with IGROV1 ovarian, 68.9% in the test with OVCAR-3 ovarian and 103% in the test on HS 578T breast.
For the molecule `COc1cc(OC(F)(F)F)ccc1C(=O)Nc1sc2c(c1C#N)CCC(=O)C2`, the growth with SR leukemia is 15.1%; in the test with RPMI-8226 leukemia it was 51.7%; in the test on OVCAR-8 ovarian, 93%; with OVCAR-5 ovarian it was 138%; with OVCAR-4 ovarian, 62.1%; in the test on SK-OV-3 ovarian, 81.2%. For the same molecule, the growth is 112% in the test on IGROV1 ovarian, 112% in the test with OVCAR-3 ovarian, 75.9% with HS 578T breast and 75.1% with NCI/ADR-RES ovarian.
Regarding `CCCn1c(O)c(N=Nc2nc(-c3cc4ccccc4oc3=O)cs2)c2cc(Br)ccc21`, the growth was 101% in the test with SR leukemia; 97.9% in the test on RPMI-8226 leukemia; 105% with OVCAR-8 ovarian; 98.3% with OVCAR-5 ovarian; 98.9% in the test with OVCAR-4 ovarian; 110% in the test on SK-OV-3 ovarian. Also, the growth was 106% in the test with IGROV1 ovarian, 100% in the test with OVCAR-3 ovarian, 83.4% with HS 578T breast and 95.4% in the test on NCI/ADR-RES ovarian.
For `N#Cc1c(NC(=O)c2cccc(C(F)(F)F)c2)sc2c1CCC(O)=C2`, the growth was 14.6% in the test with SR leukemia; 25% in the test on RPMI-8226 leukemia; 41.6% with OVCAR-8 ovarian; 119% in the test with OVCAR-5 ovarian; 29.5% with OVCAR-4 ovarian; 40.3% in the test on SK-OV-3 ovarian. The growth in the test on IGROV1 ovarian was 34.4%; in the test on OVCAR-3 ovarian it was 36.8%; in the test with HS 578T breast, 44.1%; in the test with NCI/ADR-RES ovarian, 18.6%.
Turning to `Cn1cc(-c2cc(N)n3nc(-c4c[nH]c5ccc(Br)cc45)cc3n2)c2cccnc21`, the growth in the test on SR leukemia is -23.6% (active); with RPMI-8226 leukemia, 3.37% (active); in the test with OVCAR-8 ovarian, -68.8% (active); in the test with OVCAR-5 ovarian, -87.4% (active); in the test on OVCAR-4 ovarian it was -42.2% (active); in the test on SK-OV-3 ovarian it was -72.6% (active). In addition, the growth was -69.8% (active) in the test with IGROV1 ovarian, -78.9% (active) with OVCAR-3 ovarian, -38.8% (active) in the test on HS 578T breast and -55.7% (active) in the test with NCI/ADR-RES ovarian.
